# This is a sample that favours compounds with a hit; in the whole collection about 3.4% have one here.
# TMEM16A act: activates or potentiates the mouse TMEM16A chloride channel | Q8BHY3 | HEK293 TMEM16A/YFP-H148Q/I152L, iodide quench fluorescence; stronger effect = lower value | B-score at 10 µM | 340,000 tested, 0.3% active | AID 623877;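 active = fluorescence-ratio B-score plate-corrected deviation score at least 3 library SD below zero, with starting fluorescence score within 5 deviations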;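 also: channel opened by trigger with iodide after compound preincubation; score built on the fluorescence ratio of max minus min over baseline; more negative score means more quench and so TMEM16A activation or potentiation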
# MEKK3 PB1 HTS: raises or lowers MEK5 binding to the human MEKK3 PB1 domain. Q99759. bead-based flow cytometry, Alexa488-MEK5 binding to MEKK3; actives lie on both sides; 0 = blocked by unlabeled MEK5, 100 = vehicle. binding response (% of control), % at 10 µM. 290,000 tested, 1.4% active;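 active = binding response more than 3 SD above or below the average of its plate-row segment, actives on both sides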;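 also: Alexa488 bead fluorescence after subtracting the streptavidin-only scavenger bead signal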
# MEKK2mut PB1 HTS: signal of MEK5 binding to mutant human MEKK2 PB1 domain; bead flow cytometry, Alexa488-MEK5 binding to MEKK2 mutant; percent response, % at 10 µM; 290,000 tested, 0.35% active; in the data active = percent response above about 24%, passing the limit was not always enough
# MEKK2 WT-MEK5: raises or lowers MEK5 binding to wildtype human MEKK2 PB1 domain | Q9Y2U5 | bead flow cytometry, Alexa488-MEK5 binding to MEKK2 WT; actives lie on both sides | binding response (% of control), % at 10 µM | 290,000 tested, 1.1% active | AID 1531; in the data active = binding response below about 67% or above about 130%
# ANO1 block: inhibitors of mouse TMEM16A calcium-activated chloride channel; 310,000 tested, 1.2% active; normalized B-score (activity score, 25-100; higher = stronger inhibition) at 10 µM; HEK293 TMEM16A/YFP iodide influx fluorescence, ionomycin; AID 588511;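 active = ratio plate-corrected score three or more library SD toward inhibition, starting fluorescence score within five deviations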;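 also: score derived from kinetic fluorescence span divided by baseline fluorescence per well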
# NTR1 ag: activates human neurotensin receptor 1; P30989; NTR1-U2OS beta-arrestin-GFP spot imaging, agonist mode; activation, % at 20 µM; 330,000 tested, 0.17% active; AID 493036;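 active = activation at or above 40% of the spot to cytoplasm intensity ratio, with at least 20 cells analyzed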;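 also: 0% = DMSO without peptide and 100% = 100 nM NTR1 peptide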
# Target sequence (P30989 whole entry, looked up): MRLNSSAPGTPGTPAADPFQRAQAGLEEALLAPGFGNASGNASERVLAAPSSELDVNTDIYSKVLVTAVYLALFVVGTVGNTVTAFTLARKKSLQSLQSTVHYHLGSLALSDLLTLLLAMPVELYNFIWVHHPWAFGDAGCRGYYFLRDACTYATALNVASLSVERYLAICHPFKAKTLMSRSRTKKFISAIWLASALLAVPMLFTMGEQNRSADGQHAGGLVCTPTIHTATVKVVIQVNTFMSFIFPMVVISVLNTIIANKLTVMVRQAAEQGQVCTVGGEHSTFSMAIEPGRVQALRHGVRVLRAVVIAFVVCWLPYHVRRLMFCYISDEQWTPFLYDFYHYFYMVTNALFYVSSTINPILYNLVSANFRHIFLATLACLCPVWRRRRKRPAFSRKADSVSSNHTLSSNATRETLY
# MEKK2wt confirm: raises or lowers MEK5 binding to wildtype human MEKK2, retest | 5,900 tested, 2.4% active | shares compounds with MEKK3 PB1 HTS | AID 1892 | bead flow cytometry, Alexa488-MEK5 binding to MEKK2 WT; actives lie on both sides | binding response (% of control), % at 10 µM; in the data active = binding response below about 16% or above about 210%; inactive = in between
# MEKK2mut-MEK5: signal of MEK5 binding to mutant human MEKK2, retest; 5,900 tested, 2% active; bead flow cytometry, Alexa488-MEK5 binding to MEKK2 mutant; shares compounds with MEKK3 PB1 HTS; AID 1893; percent response, % at 10 µM; in the data active = percent response mostly above about 71%, no sharp cut-off; inactive = mostly below about 38%;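 also: higher means compound restores mutant binding toward wildtype level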
# MEKK3 confirm: MEKK3-MEK5 PB1 inhibition, single concentration confirmation. binding response (% of control), % at 10 µM. bead flow cytometry, Alexa488-MEK5 binding to MEKK3; stronger effect = lower value. 5,900 tested, 1.8% active. shares compounds with MEKK3 PB1 HTS. AID 1894;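 active = binding response below 72% of control, or above a set upper limit, though filed actives all read lower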;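 also: 100% = DMSO only wells and 0% = binding blocked by excess unlabeled MEK5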
# * = called active by the depositor; i = inactive; · = no result shown; ! = not active in a repeat; [ ] = another dose, or the depositor's remark.
SMILES,TMEM16A act,MEKK3 PB1 HTS,MEKK2mut PB1 HTS,MEKK2 WT-MEK5,ANO1 block,NTR1 ag,MEKK2wt confirm,MEKK2mut-MEK5,MEKK3 confirm
N=c1n(CCO)c2ccccc2n1CCOc1ccc(Cl)cc1Cl,i,113.0,18.0,148.0*,i,8.3,132.0,19.0,108.0
C=C(C)C(=O)Nc1cccc(C2=NOC3(C2)C[C@@H](C(N)=O)N(C(=O)/C=C/C=C/C)C3)c1 (stereo partly specified),i,68.0*[inhibitor],-37.0,70.0,i,-0.2,90.0,-46.0,86.0
COc1ccc(-n2c(=S)[nH]c3cc(C(=O)Nc4cccc(C)c4)ccc3c2=O)cc1,i,155.0*,-1.0,105.0,i,-0.8,101.0,4.0,103.0
CC1(CC(=O)N/N=C/c2cc(Br)c(O)cc2O)OCCO1,i,101.0,4.0,102.0,i,1.0,·,·,·
C=CCNC(=O)COC(=O)c1cc(S(=O)(=O)N2CCCCC2)ccc1Cl,i,108.0,-5.0,107.0,i,1.5,·,·,·
NS(=O)(=O)c1ccc(NC(=O)c2c(F)cccc2Cl)cc1,i,131.0*,26.0,130.0,i,-0.7,106.0,-4.0,104.0
COc1ccc(C(=O)CN2C(=O)NC3(CCCCC3)C2=O)cc1OC,i,146.0*,7.0,125.0,i,1.1,102.0,7.0,106.0
COc1cccc(/C=N/NC(=O)Cn2ccnc2C)c1,i,142.0*,0.0,106.0,i,1.5,87.0,-5.0,91.0
COC(=O)C(Cc1ccc(O)cc1)NC(=O)C1CCN(S(=O)(=O)c2ccc(C)cc2)CC1 (stereo unspecified),i,98.0,2.0,98.0,i,-0.6,·,·,·
COc1cccc(Nc2ncccc2C(=O)Nc2ccccc2)c1,i,129.0*,6.0,127.0,i,0.4,105.0,6.0,102.0
Cc1ccc(S(=O)(=O)/N=C2/NC(=O)/C(=C\c3ccccc3)S2)cc1,i,·,·,·,·,-0.2,·,·,·
CC1(c2ccc3ccccc3c2)NC(=O)N(CC(=O)N2CCN(Cc3ccccc3)CC2)C1=O (stereo unspecified),i,·,·,·,·,1.7,·,·,·
CC[C@@H](C)[C@@H](C(=O)N1CCN(C(=O)OC(C)(C)C)CC1)n1cc(CCCN=C(NC(=O)OC(C)(C)C)NC(=O)OC(C)(C)C)nn1,i,89.0,-6.0,95.0,i,2.2,·,·,·
C/C(=N\NC(=O)Cc1c(C)[nH][nH]c1=O)c1cccc(Br)c1,i,49.0*[inhibitor],-12.0,50.0,i,0.1,98.0,-6.0,100.0
CCCN1CCN(C(=O)CCS(=O)(=O)c2cc3c(cc2Cl)NC(=O)CO3)CC1,i,104.0,2.0,100.0,i,-0.9,·,·,·
Cc1nc2ccccc2n1S(=O)(=O)N(C)C,i,141.0*,10.0,125.0,i,-0.6,102.0,1.0,101.0
CCOC(=O)Cc1csc(N/N=C/c2ccccc2)n1,i,154.0*,3.0,110.0,i,0.1,107.0,-1.0,102.0
CC1(C)Cc2c(C#N)c(N)sc(=S)c2CO1,i,94.0,-8.0,75.0,i,-0.4,·,·,·
O=C(O)c1cccc(N2C(=O)c3cccc(Oc4ccc(Cl)cc4)c3C2=O)c1,i,131.0*,-1.0,101.0,i,0.4,93.0,-6.0,96.0
CCOc1ccc(C(C)=O)cc1COC(=O)C(C)N=C1NS(=O)(=O)c2ccccc21 (stereo unspecified),i,101.0,2.0,97.0,i,0.3,·,·,·
NS(=O)(=O)c1cnccc1Nc1cccc(F)c1,i,·,·,·,i,-0.9,·,·,·
Cc1ccc(-c2nc3cccnc3s2)cc1NS(C)(=O)=O,i,108.0,8.0,104.0,i,2.1,·,·,·
COc1ccc(CN2CCN(C(=O)c3cccnc3)CC2)cc1Br,i,89.0,0.0,92.0,i,-0.8,·,·,·
COc1ccc(N2CCN(C(=O)c3ccc(Br)o3)CC2)cc1,i,104.0,9.0,108.0,i,-1.3,·,·,·
Brc1ccc(C2=Nc3cccc4cccc(c34)N2)o1,i,142.0*,2.0,109.0,i,0.3,99.0,3.0,98.0
SMILES,TMEM16A act,MEKK3 PB1 HTS,MEKK2mut PB1 HTS,MEKK2 WT-MEK5,ANO1 block,NTR1 ag,MEKK2wt confirm,MEKK2mut-MEK5,MEKK3 confirm
Cc1ccc(C)c(Nc2cc(C)nc3ccccc23)c1,i,·,·,·,i,2.7,·,·,·
O=C(CCC1CCCC1)N1CCC(N2CCCCCC2)CC1,i,99.0,1.0,101.0,i,2.8,·,·,·
COc1cc2nc(Nc3ccc(C)c(Cl)c3)nc(N)c2cc1OC,i,105.0,50.0*,181.0*,i,13.6,198.0,65.0,105.0
COC(=O)C1=C(C)N(CCCC(=O)O)C(=O)NC1c1ccc(Br)cc1 (stereo unspecified),i,99.0,-4.0,90.0,i,-2.7,·,·,·
Cc1cc(C)nc(NN2C(=O)/C(=C/c3ccccc3)SC2=S)n1,i,106.0,7.0,109.0,i,-2.1,·,·,·
O=C1C=C(c2ccoc2)N2CCC[C@H]2C1,i,·,·,·,·,-0.7,·,·,·
O=C(NCCCN1CCOCC1)c1ccc2c(c1)N(Cc1ccccc1)C(=O)c1ccccc1S2,i,101.0,5.0,111.0,i,-0.6,·,·,·
COc1ccccc1N1CCN(C2CCN(S(=O)(=O)c3ccc4ccccc4c3)CC2)CC1,i,103.0,3.0,145.0*,i,4.8,118.0,1.0,92.0
CCN1CCN(C(c2ccc(OC)cc2)c2nnnn2Cc2ccc3c(c2)OCO3)CC1 (stereo unspecified),i,144.0*,7.0,132.0,i,-0.4,100.0,1.0,101.0
O=C(Nc1cccc(OC(=O)c2ccco2)c1)c1ccco1,i,0.0*[inhibitor],-21.0,-1.0*[inhibitor],i,-0.6,103.0,3.0,98.0
N#Cc1ccc2ccn(CC(=O)NCc3ccco3)c2c1,i,114.0,13.0,139.0*,i,3.9,102.0,-4.0,99.0
Cc1ccc(-n2cc(CN3CCC(CO)(Cc4cccc(C(F)(F)F)c4)CC3)cn2)cc1,i,112.0,123.0*,227.0*,i,9.2,152.0,17.0,96.0

# Assay outcomes as filed in PubChem BioAssay.
